Assay outcomes as filed in PubChem BioAssay.
USP8 block: inhibitors of human USP8 deubiquitinase; 47,000 compounds, 4.2% hits; purified USP8, Ub-rhodamine cleavage fluorescence, 30 min; inhibition, % at 20 µM; Ubiquitin carboxyl-terminal hydrolase 8 (Homo sapiens), P40818
Target sequence (P40818 whole entry, looked up): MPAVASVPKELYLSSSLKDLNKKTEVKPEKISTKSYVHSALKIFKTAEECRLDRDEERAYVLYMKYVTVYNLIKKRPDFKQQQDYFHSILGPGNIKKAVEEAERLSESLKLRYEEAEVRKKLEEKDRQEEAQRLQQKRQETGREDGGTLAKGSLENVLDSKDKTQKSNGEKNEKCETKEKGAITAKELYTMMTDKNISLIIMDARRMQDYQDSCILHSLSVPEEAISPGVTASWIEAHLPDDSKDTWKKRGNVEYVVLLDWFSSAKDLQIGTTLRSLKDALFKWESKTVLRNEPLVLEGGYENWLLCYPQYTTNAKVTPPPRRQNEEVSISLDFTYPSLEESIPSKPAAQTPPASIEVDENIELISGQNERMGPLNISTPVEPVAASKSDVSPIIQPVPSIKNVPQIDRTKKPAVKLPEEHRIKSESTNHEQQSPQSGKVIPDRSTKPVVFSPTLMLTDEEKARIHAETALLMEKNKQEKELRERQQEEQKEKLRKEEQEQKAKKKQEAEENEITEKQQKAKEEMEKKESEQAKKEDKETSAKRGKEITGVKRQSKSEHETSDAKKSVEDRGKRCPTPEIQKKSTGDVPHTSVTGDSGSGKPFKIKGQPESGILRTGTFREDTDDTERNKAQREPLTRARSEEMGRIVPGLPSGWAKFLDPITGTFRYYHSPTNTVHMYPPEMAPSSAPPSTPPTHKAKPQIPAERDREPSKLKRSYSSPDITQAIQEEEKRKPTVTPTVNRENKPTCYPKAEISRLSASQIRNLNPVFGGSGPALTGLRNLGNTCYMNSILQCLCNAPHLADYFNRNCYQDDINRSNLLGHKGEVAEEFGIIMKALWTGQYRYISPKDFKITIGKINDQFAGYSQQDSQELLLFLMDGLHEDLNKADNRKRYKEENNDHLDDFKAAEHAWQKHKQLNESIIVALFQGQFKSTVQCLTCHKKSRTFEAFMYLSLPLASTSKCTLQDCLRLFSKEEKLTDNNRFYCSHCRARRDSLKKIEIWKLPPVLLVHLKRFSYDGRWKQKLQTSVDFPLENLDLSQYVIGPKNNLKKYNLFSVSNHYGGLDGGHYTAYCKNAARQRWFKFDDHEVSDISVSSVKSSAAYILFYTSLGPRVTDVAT
USP10 block: inhibitors of human USP10 deubiquitinase. Ubiquitin carboxyl-terminal hydrolase 10 (Homo sapiens), Q14694. purified USP10, Ub-rhodamine fluorescence, 60 min. inhibition, % at 20 µM. 47,000 compounds, 1.1% hits. AID 1645856, 2021
UCHL1 block: inhibitors of human UCHL1 deubiquitinase; purified UCHL1, Ub-rhodamine cleavage fluorescence; Ubiquitin carboxyl-terminal hydrolase isozyme L1 (Homo sapiens), P09936; inhibition, % at 20 µM; 47,000 compounds, 0.2% hits
USP7 block: inhibitors of human USP7 deubiquitinase | Ubiquitin carboxyl-terminal hydrolase 7 (Homo sapiens), Q93009 | purified USP7, Ub-rhodamine cleavage fluorescence | inhibition, % at 20 µM | 47,000 compounds, 0.3% hits | AID 1645854, 2021
Large screens that a line does not name were inactive. Shown are actives, neighbours in structure and some others; about 5% of the full set was active somewhere. Rule as the data show it: active = inhibition above about 30%; inactive = the rest.

O=C(COc1ccc(C2CCCCC2)cc1)Nc1ccc(-c2nn3cnnc3s2)cc1	USP8 block 33, USP10 block 35
CCN(CC)C(=O)c1sc(NC(=O)c2cc(-c3ccccc3Cl)nc3ccccc23)c(C(N)=O)c1C	USP8 block 47, USP10 block 44
Cc1ccc(C(C)C)c(Oc2ccc(C(=O)NC(C)c3ccccc3)cc2)c1 (stereo unspecified)	none
CCCCn1cc(OC(=O)c2ccc(C)cc2)c2c1nc(-c1ccc(C)cc1)n1c3ccccc3nc21	none
Cc1cccc(-n2ccnc(SCC(=O)Nc3ccc(Cl)cc3F)c2=O)c1	USP8 block 48.8
Cc1ccc(OC(C)C(=O)N2CCN(Cc3cc(=O)n4ccsc4n3)CC2)cc1 (stereo unspecified)	none
Oc1ccccc1-c1nc2ccc(Cl)cn2c1NCCc1ccccc1	USP8 block 78
CN1CCn2c(nnc2C2CCCN2C(=O)c2cc(C3CCCCC3)no2)C1 (stereo unspecified)	none
Cc1cc(C(=O)N2CC(C(=O)NCCc3ccc(F)cc3)C2)no1	none
O=C1c2ccccc2NC2(C(=O)Nc3ccc(Br)cc32)N1c1ccccc1 (stereo unspecified)	USP8 block 32.9
COc1ccc(Cn2c(=O)[nH]c3cc(C(=O)NCCCN4CCN(c5cccc(Cl)c5)CC4)ccc3c2=O)cc1	USP8 block 83, USP10 block 60
Cc1nc(-c2cccc(S(=O)(=O)NC3CCCc4ccccc43)c2)no1 (stereo unspecified)	USP8 block 47
O=C(O)c1c(CNC2CCCCCC2)c2ccccc2n1Cc1ccc(F)cc1	UCHL1 block 45
Cc1ccccc1NC(=O)Nc1ccccc1OCc1cc(=O)n2cccc(C)c2n1	USP8 block 46, USP10 block 40
Cc1ccc(Nc2nc3c(S(=O)(=O)c4ccccc4)nnn3c3ccccc23)c(C)c1	USP8 block 70
CC1CCCN(c2cc(C(=O)Nc3ccc4c(c3)CCC4)c3ccccc3n2)C1 (stereo unspecified)	none
COc1ccc(OC)c(-n2c(O)c(C3NCCc4c3[nH]c3ccccc43)c(=O)[nH]c2=O)c1 (stereo unspecified)	none
CCOc1ccc(-n2ccnc(SCC(=O)Nc3ccccc3Cl)c2=O)cc1	USP8 block 53
Fc1cccc(-c2nccnc2C2CCCN(Cc3ccccn3)C2)c1 (stereo unspecified)	none
CCOc1ccc(-n2ccnc(SCC(=O)Nc3ccccc3F)c2=O)cc1	USP8 block 57
COc1cc2nc(SCc3cc(=O)n4ccccc4n3)n3nc(-c4ccccc4)nc3c2cc1OC	none
CC(C)OC(=O)c1cc2c(ccn2-c2ccc(F)cc2)n1CC(=O)N(C)C1CCCCC1	USP8 block 60
O=S(=O)(Nc1ccccc1CCc1nc2ccccc2[nH]1)c1ccccc1F	none
CNc1cc(C2CCCN(C(=O)c3cc4c([nH]c3=O)CCC4)C2)ccn1 (stereo unspecified)	none
CC(C)(C)c1cc(C(=O)N2CCCC(c3cnccn3)C2)n[nH]1 (stereo unspecified)	none
COc1ccc(CNc2ccc(C(=O)OCc3ccccc3F)cc2S(=O)(=O)Nc2cccc(OC)c2)cc1	USP10 block 33
COc1cc(NC(=O)Cn2cc(C(=O)c3ccccc3)c(=O)c3cc(Cl)ccc32)cc(OC)c1	USP8 block 97, USP10 block 62, USP7 block 51
COc1ccc2[nH]cc(C(=O)c3ccc(F)cc3)c(=O)c2c1	none
O=S(=O)(N[C@H]1[C@H](O)[C@H](O)C[C@@H]1c1ccncc1)c1ccccc1	none
Cc1ccc(CN2C(=O)c3cc4occc4n3CC2(C)C(=O)NC2CCCCC2)cc1 (stereo unspecified)	none
COc1cc(C2CC(=O)C3=C(C2)Nc2ccccc2N(C(=O)c2ccccc2)C3c2ccc(C)cc2)cc(OC)c1OC (stereo unspecified)	none
Cc1ccc2[nH]c(=O)c(-c3nc4ccccn4c3NCc3ccccc3)cc2c1	none
O=C(COC(=O)C(Cc1c[nH]c2ccccc12)NC(=O)c1ccccc1Cl)Nc1ccc([N+](=O)[O-])cc1C(F)(F)F (stereo unspecified)	USP8 block 57, USP10 block 32
COCc1nnc(NC(=O)CCc2nc(-c3cc4ccc(C)cc4[nH]c3=O)no2)s1	none
Cc1ccc(NC(=O)c2cc3c(s2)-c2ccccc2OC3)c(Cl)c1	none
CSc1cccc(NC2c3ccccc3C(=O)N2c2cccnc2)c1 (stereo unspecified)	none
Cc1ccc(NC(=O)CSc2ccc(-c3sc(C)nc3C)nn2)cc1	none
O=c1c2ccccc2oc2nc(-c3cccs3)n(-c3ccccc3)c(=O)c12	USP8 block 97.5, UCHL1 block 49.4, USP7 block 80.0
Cc1cccc(S(=O)(=O)Nc2ccc3c(c2)N(C)C(=O)C(C)(C)CO3)c1	none
Cc1ccc(N2CC(c3noc(-c4ccccn4)n3)CC2=O)cc1 (stereo unspecified)	none
Cc1cc(CN2CCN(C(C(=O)Nc3ccc(F)cc3)c3ccccc3)CC2)no1 (stereo unspecified)	none
COc1ccc(CN(C(=O)COc2ccccc2C)c2ccccc2C(=O)O)cc1	none
O=C(CCC1CCCCC1)Nc1ccccc1C(=O)N1CCOCC1	USP8 block 80.0
Nc1cc(-c2cncnc2C2CCN(S(=O)(=O)C3CCCC3)C2)ccn1 (stereo unspecified)	none
Cc1ccc(S(=O)(=O)c2nnn3c2nc(NCc2ccc(F)cc2)c2ccccc23)cc1C	USP8 block 51
OCC1CSC(c2ccccc2O)=N1 (stereo unspecified)	none
COc1ccccc1CNC(=O)Nc1cccc2ccccc12	USP8 block 71.1
COc1ccc(CNC(=O)c2nc3c(s2)CCN(C(=O)c2cccnc2)CC3)cc1	none
O=C(CCCC(=O)N(c1ccc2c(c1)OCCO2)C(C(=O)NC1CCCCC1)c1ccc(F)cc1)Nc1ccccn1 (stereo unspecified)	USP8 block 58, USP10 block 40
CCC/C=C\C#CC/C=C\CCCCCCCC(=O)O	UCHL1 block 69, USP7 block 59
CCOC(=O)c1cc(=O)c2ccc(OCC(=O)Nc3ccc4c(c3)OCCO4)cc2o1	USP8 block 64.8
COc1cccc(Cn2cc(S(=O)(=O)N3CCCC3)ccc2=O)c1	none
O=C(NCc1ccccc1Cl)C1CCN(c2ccc(-c3ccccc3)nn2)CC1	USP8 block 46.6, USP10 block 30.5
c1ccc(-c2cc3n(c2)CCc2cc4c(cc2-3)OCO4)cc1	none
Nc1nc(SCc2ccc([N+](=O)[O-])cc2)[nH]c(=O)c1NC(=O)c1ccco1	USP8 block 39
COc1ccc(NC(=O)CC(NCc2ccco2)C(=O)O)c(OC)c1 (stereo unspecified)	none
CC(=O)Nc1ccc(NC(=O)Cc2cccc3ccccc23)cc1	none
O=C(COc1ncnc2cc([N+](=O)[O-])ccc12)NCc1ccc2c(c1)OCO2	USP8 block 66
Cc1cccc(NC(=O)Nc2ccccc2OCc2cc(=O)n3cccc(C)c3n2)c1	USP8 block 36
CC1CCc2c(sc3nc(CCC(=O)NCc4ccc5c(c4)OCO5)[nH]c(=O)c23)C1 (stereo unspecified)	USP8 block 45
